From PubChem BioAssay AID588342 (National Center for Advancing Translational Sciences (NCATS), 2011)
About 25,000 (6.9%) of roughly 360,000 compounds were called active. About 9% were inconclusive and are not listed. Calls come from the whole dose curve; as a rule, active = well fitted inhibition curve with a large enough effect; inconclusive = small, poorly fitted or top-dose-only effect; inactive = flat fitted curve, though single readings scatter. The list comes from a sample in which actives are over-represented; it also holds similar structures and randomly drawn compounds. Where a call stands in place of a potency, no number is given.

These compounds were tested against Luciferin 4-monooxygenase (Photinus pyralis) (UniProt P08659) (assay: qHTS profiling assay for firefly luciferase inhibitor/activator using purifed enzyme and Km concentrations of substrates (counterscreen for miR-21 project)). Conditions: purified FLuc, luminescence inhibition; series mostly up to 57.5 µM.
Procedure, shortened: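 Purified P. pyralis luciferase (10nM final) with 10uM D-luciferin and 10uM ATP (Km levels) in 50mM Tris acetate pH 7.5, 10mM Mg acetate, 0.01% Tween-20, 0.05% BSA; qHTS 6-point titration, ~60 µM downward; luminescence read.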
Note: nearly all actives have a fitted effect of over 55% in size.
Potency is the fitted concentration of half-maximal effect.

Chain of Luciferin 4-monooxygenase (Photinus pyralis) (P08659 whole entry, looked up): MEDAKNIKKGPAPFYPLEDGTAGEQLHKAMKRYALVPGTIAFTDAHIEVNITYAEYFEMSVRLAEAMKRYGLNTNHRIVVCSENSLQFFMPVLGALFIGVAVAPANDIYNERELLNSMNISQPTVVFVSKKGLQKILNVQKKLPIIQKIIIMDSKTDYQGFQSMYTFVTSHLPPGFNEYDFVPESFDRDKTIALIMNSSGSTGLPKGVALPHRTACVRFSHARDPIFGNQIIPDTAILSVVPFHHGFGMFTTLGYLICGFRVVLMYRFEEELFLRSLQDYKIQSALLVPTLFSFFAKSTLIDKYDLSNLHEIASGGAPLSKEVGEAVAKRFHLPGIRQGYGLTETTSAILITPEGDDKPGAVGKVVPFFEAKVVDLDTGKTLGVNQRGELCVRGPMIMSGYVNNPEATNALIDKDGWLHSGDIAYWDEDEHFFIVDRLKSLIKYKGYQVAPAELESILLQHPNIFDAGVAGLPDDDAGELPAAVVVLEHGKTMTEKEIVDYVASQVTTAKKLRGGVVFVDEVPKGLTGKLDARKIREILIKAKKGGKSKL

Row | Structure (SMILES) | Potency
1 | COc1ccc2oc(=O)c(C(=O)N3CCCC3)cc2c1 | inactive
2 | Cc1cccc(N2C(=O)c3ccc(C(=O)Nc4cccc(C(=O)O)c4)cc3C2=O)c1 | 1.51 µM (active)
3 | Cc1ccc(S(=O)(=O)Nc2nc(N)n(-c3ccccc3)n2)cc1 | inactive
4 | CCN(C(=O)COC(=O)CCOc1cccc(C)c1)c1c(N)n(Cc2ccccc2)c(=O)[nH]c1=O | inactive
5 | CC(=O)Nc1ccc(NC(=O)[C@@H](NC(=O)c2cccc(C)c2)C(C)C)cc1 | inactive
6 | Cc1nc2ccc(C(=O)N3CCN(c4ccccc4)CC3)cc2s1 | inactive
7 | CCn1ncc(C2=NOC(C(=O)Nc3ccccc3C(=O)OC)C2)c1C (configuration not stated) | inactive
8 | CC(C)c1ccc(NC(=O)NC2CCCCC2)cc1 | 6.75 µM (active)
9 | C/C(=N\NC(=O)CNC(=O)C(c1ccccc1)c1ccccc1)c1ccc(C)cc1 | inactive
10 | CSc1nc2ccc(NC(=O)c3c(F)cccc3F)cc2s1 | 19 µM (active)
11 | COc1ccccc1CNC(=O)C(=O)NCC(c1ccco1)S(=O)(=O)c1ccc(F)cc1 (configuration not stated) | inactive
12 | CCCNC(=O)CCC(=O)N1Cc2ccccc2Oc2ncccc21 | inactive
13 | O=c1cc(CSc2ncn[nH]2)[nH]c2ccc(F)cc12 | inactive
14 | O=C(Nc1cccc(C(=O)N2CCCC2)c1)c1ccccc1 | inactive
15 | O=C(NCC12CC3CC(CC(C3)C1)C2)c1cc2nc(-c3ccccc3)cc(C(F)(F)F)n2n1 | inactive
16 | CCCc1ccc(OCc2ccc(C(=O)N/N=C/c3cccc([N+](=O)[O-])c3)o2)c(OC)c1 | inactive
17 | O=C(c1ccc(F)cc1)n1cc(C(=S)N2CCOCC2)c2ccccc21 | inactive
18 | COc1cc(/C=C(\C#N)c2nc3c(s2)CC(C)CC3)ccc1O (configuration not stated) | 0.675 µM (active)
19 | Cc1ccc(OCC(=O)Nc2ccc(NC(=O)c3cccs3)cc2)c(C)c1 | inactive
20 | COc1ccc(C(C)NC(=O)C23CC4CC(CC(C4)C2)C3)cc1 (configuration not stated) | inactive
21 | CCOC(=O)c1ccc(N2C(=O)c3n[nH]c(C)c3C2c2ccc(O)c(OC)c2)cc1 (configuration not stated) | inactive
22 | Cc1ccc(N=Cc2c(O)n(-c3nccs3)c(=O)c3ccccc23)c(C)c1 | inactive
23 | O=C(Nc1ncc([N+](=O)[O-])s1)C1COc2ccccc2O1 (configuration not stated) | 21.3 µM (active)

Row | Structure (SMILES) | Potency
24 | O=C(CSc1nnc2c(n1)[nH]c1ccccc12)NC1CCCCC1 | inactive
25 | CC(=O)Nc1ccc(S(=O)(=O)N(C)CC(=O)NCCC2=CCCCC2)cc1 | inactive
26 | O=C(Nc1ccccc1Cl)O/N=C(/c1ccccc1)c1ccccn1 | inactive
27 | CCOc1ccc(-c2nnn(CC(=O)N3CCN(c4ccc(OC)cc4)CC3)n2)cc1OCC | inactive
28 | CCCCc1ccc(NC(=S)NCCCN2CCOCC2)cc1 | inactive
29 | COCCCNC(NC(=O)c1ccc(OC)cc1)C(Cl)(Cl)Cl (configuration not stated) | inactive
30 | O=C(COc1ncnc2c(Cl)cc(Cl)cc12)N1CCN(S(=O)(=O)c2ccccc2)CC1 | inactive
31 | COc1cccc2cc(C(=O)NCc3ccc(C)cc3)c(=N)oc12 | 5.36 µM (active)
32 | Cn1c(-c2ccc(C(F)(F)F)cc2)cc2onc(-c3ccccc3)c2c1=O | 0.536 µM (active)
33 | CC(C)CCNC(=O)CSc1nc2ccccc2nc1Cc1ccc(Cl)cc1 | inactive
34 | CCOC(=O)c1c(/N=C/C2C(=O)CC(C)(C)CC2=O)sc(C)c1C | inactive
35 | Cc1cnc(C(=O)OCC(=O)N2CCc3ccccc32)cn1 | inactive
36 | CC(=O)Nc1ccc(NC(=O)C(NS(=O)(=O)c2ccc3c(c2)OCCO3)C(C)C)cc1 (configuration not stated) | inactive
37 | C=CCC1(CC=C)CCCN1C(=O)c1cc(COc2ccc(-n3cncn3)cc2)on1 | inactive
38 | O=C(c1cccc([N+](=O)[O-])c1)N1CCN(Cc2ccccc2)CC1 | inactive
39 | CCOC(OCC)c1ccc(/C=C\c2nccc(N)n2)cc1 | 8.49 µM (active)
40 | O=c1[nH]c2cc(Br)ccc2n2cccc12 | inactive
41 | Cc1ccc(NC(=O)c2cc3cc(C)ccc3n2C)cc1 | inactive
42 | Cc1ccc(OCc2cc(C(=O)N(C)CCc3ccccc3)no2)cc1C | 23.9 µM (active)
43 | COc1cccc(NC(=O)CSc2cc(=O)n(C)c3ccc(Cl)cc23)c1 | inactive
44 | COc1ccc(COCC(O)CN2CCC(C(N)=O)CC2)cc1 (configuration not stated) | inactive
45 | CCCN(CCC)C(=O)C(Cc1ccccc1)NS(=O)(=O)c1ccc2c(c1)c(=O)n(C)c(=O)n2C (configuration not stated) | inactive
46 | CCc1ccc(NC(=O)c2nn(-c3ccc(C)cc3)c(=O)n(C)c2=O)cc1 | inactive

Row | Structure (SMILES) | Potency
47 | CCN(CC)CCN1C(=O)C(=O)/C(=C(/O)c2ccc(OC)c(OC)c2)C1c1ccccn1 (configuration not stated) | inactive
48 | CCC1=Nc2cc(C(=O)NCCCOC(C)C)ccc2Sc2ccc(C)cc21 | inactive
49 | COc1ccc(C(=O)CSc2nnnn2C)c(OC)c1 | inactive
50 | O=C(Nc1ccccc1)N1CCN(C(=O)Nc2ccccc2)CC1 | inactive
51 | CCCCn1c(N)c(N(CCOC)C(=O)c2cccc(S(=O)(=O)N(C)c3ccccc3)c2)c(=O)[nH]c1=O | inactive
52 | COc1ccc(CNC(=O)C(C)n2nc(C)c3c(C)n(-c4ccccc4)nc3c2=O)c(OC)c1 (configuration not stated) | inactive
53 | COc1ccc(NC(=O)N2CCC(Cc3ccccc3)CC2)cc1 | 15.1 µM (active)
54 | CCOc1ccc(N/C=C/C(=O)c2cc(OC)c(OC)c(OC)c2)cc1 | 13.5 µM (active)
55 | COc1ccc(C(=O)C[n+]2ccc(N)c(C)c2C)cc1 | inactive
56 | Cc1nc(-c2ccccc2)sc1-c1nnc(C2CC2)o1 | 15.1 µM (active)
57 | CCCCCCSc1nsc(N)n1 | 26.9 µM (active)
58 | COc1ccc(NS(=O)(=O)c2ccc(Oc3c(C#N)cccc3C#N)cc2)cc1 | inactive
59 | Cc1ccccc1CSc1nc(-c2ccccc2)nc2c1Cc1c(CO)cnc(C)c1O2 | inactive
60 | Cn1nnc(NC(=S)NC(=O)c2ccccc2)n1 | inactive
61 | CC(C)N(C(=O)CSc1nnc(NC2CC2)s1)c1ccccc1 | inactive
62 | CC(C)(C)[Si](OCC[C@@H]1C[C@@]1(C)[C@@H](NP(=O)(c1ccccc1)c1ccccc1)c1ccccc1)(c1ccccc1)c1ccccc1 | inactive
63 | CO/N=C/c1cn(-c2ccc(Cl)cc2)nn1 | inactive
64 | O=C(CNCCC1=CCCCC1)Nc1ccccc1N1CCCCCC1 | inactive
65 | COc1ccc(C(=O)Nc2ccc(CN3CCOCC3)cc2)cc1 | 12 µM (active)
66 | Cc1ncc(CC(=O)n2cc(C(=O)c3cc(Cl)ccc3O)cn2)s1 | inactive
67 | CCOC(=O)c1ccc(NC(=O)Cn2c(=O)cc(C)c3c(C)nn(-c4cccc(F)c4)c32)cc1 | inactive
